This is part of a sample that, as a whole, favours compounds with a hit. Of some 83,000 tested, about 20% had one in any assay.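 Percent growth is the endpoint: 0 to 100 indicates growth inhibition (40 means 60% inhibition), 0 means no net growth, and negative values indicate cell death.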 Unmarked numbers belong to inactive results. The source made the active and inactive calls. Rule for the calls: active = growth percent below 10; inactive = the rest.

Consider 15 molecules from PubChem BioAssay (NCI).

Some test systems named below: T-47D breast; BT-549 breast; MDA-MB-435 melanoma; SW-620 colon; MCF7 breast; HCT-116 colon; HCC-2998 colon; KM12 colon.
Common to all, as to assay: NCI-60 one-dose screen, 48 h (100 = growth as untreated, 0 = no growth, -100 = all killed)
Common to all, as to conditions: 10 µM unless noted

As for `Cc1ccccc1NC(=O)N/C(N)=N/c1nc(C)c(C)s1`, the growth with T-47D breast is 36.2%; in the assay with BT-549 breast, 66.3%; in the assay on MDA-MB-435 melanoma it was -46.9% (active); with SW-620 colon, 25%; in the assay on MCF7 breast it was 21.4%; with HCT-116 colon, 21.7%. Besides, the growth in the assay with HCC-2998 colon is 22.1%; with KM12 colon, 35%.
For `COc1cc(C2CC(=O)Nc3c2c(C)nn3-c2nc3ccccc3[nH]2)c(OC)c(OC)c1OC` (stereo not given), the growth in the assay on T-47D breast was 40.8%; in the assay on BT-549 breast, 52.7%; in the assay on MDA-MB-435 melanoma, -36.4% (active); with SW-620 colon, 26.7%; in the assay with MCF7 breast, 25.4%; in the assay on HCT-116 colon it was 23.5%. Further, the growth in the assay on HCC-2998 colon is 95.2%; with KM12 colon, 35.1%.
On to `COCN1CCC2N(COC)CCC3N(COC)CCC1N23` (stereo not given), for which the growth was 99.6% in the assay with T-47D breast; 108% in the assay on BT-549 breast; 110% in the assay with MDA-MB-435 melanoma; 114% with SW-620 colon; 99.4% in the assay on MCF7 breast; 101% in the assay on HCT-116 colon. The results for the growth with HCC-2998 colon and with KM12 colon were 100% and 106%, respectively.
Consider `CCN(CC)CCN1C(=O)c2c(c(C)c3c(oc4cc(O)ccc43)c2C)C1=O`, for which the growth in the assay with T-47D breast was 89.5%; in the assay with BT-549 breast, 86.7%; with MDA-MB-435 melanoma it was 72.9%; with SW-620 colon it was -50.2% (active); in the assay on MCF7 breast it was 3.63% (active); in the assay with HCT-116 colon, -85% (active). The growth in the assay on HCC-2998 colon is 92%; with KM12 colon, -80.1% (active).
As to `COc1cc(CCC[P+](c2ccccc2)(c2ccccc2)c2ccccc2)cc2c1OCO2`, the growth is 11.5% in the assay with T-47D breast; 23.3% in the assay on BT-549 breast; 3.36% (active) with MDA-MB-435 melanoma; 37.6% in the assay on SW-620 colon; 18.2% with MCF7 breast; 22.8% in the assay on HCT-116 colon. Also, the growth in the assay on HCC-2998 colon is 24.3%; in the assay on KM12 colon, 10.7%.
Consider `C[C@@H]1N=C(c2ccc3ccccc3n2)Nc2nc3ccccn3c2C1=O`, for which the growth with T-47D breast was 90.2%; in the assay with BT-549 breast it was 88.8%; in the assay with MDA-MB-435 melanoma it was 104%; with SW-620 colon, 99%; with MCF7 breast it was 76.7%; with HCT-116 colon, 95.5%. Moreover, the growth was 101% with HCC-2998 colon and 95.3% with KM12 colon.
In the case of `c1c[nH]c(CNC2CCCCC2)c1`, the growth with T-47D breast was 105%; in the assay on BT-549 breast it was 105%; in the assay with MDA-MB-435 melanoma, 115%; with SW-620 colon it was 102%; in the assay on MCF7 breast it was 103%; in the assay with HCT-116 colon, 103%. In addition, the figures for the growth with HCC-2998 colon and in the assay on KM12 colon were 109% and 98.2%, respectively.
With `COC(=O)c1c2c(c(C)[n+]([O-])c1C)C(=O)C(NCc1ccc(F)cc1)=CC2=O`, the growth with T-47D breast is 6.75% (active); in the assay with BT-549 breast, 52.4%; in the assay with MDA-MB-435 melanoma, -72.9% (active); with SW-620 colon it was 6.37% (active); with MCF7 breast, -0.8% (active); in the assay with HCT-116 colon, 1.27% (active). The growth in the assay with HCC-2998 colon is 25.7%; with KM12 colon, 19.9%.
As for `CN(C)c1ccc(/C=C/C(=O)c2cccc(Nc3nc(Nc4ccccc4)nc(Nc4ccccc4)n3)c2)cc1`, the growth in the assay on T-47D breast was 81.4%; with BT-549 breast, 99.3%; with MDA-MB-435 melanoma it was 101%; with SW-620 colon it was 103%; in the assay with MCF7 breast it was 75.1%; with HCT-116 colon it was 83.2%. Further, the values for the growth in the assay with HCC-2998 colon and in the assay on KM12 colon were 64.5% and 99.8%, respectively.
For the molecule `C[n+]1cc2cc(C(N)=O)[nH]c3c(=N)c(Cl)c(N)c1c23`, the growth in the assay with T-47D breast was 48.3%; with BT-549 breast it was 78.9%; in the assay with MDA-MB-435 melanoma, 85.7%; in the assay on SW-620 colon, 30.8%; with MCF7 breast it was 35.8%; with HCT-116 colon it was 6.54% (active). The growth was 65.5% with HCC-2998 colon and 74.5% in the assay with KM12 colon.
Turning to `COc1ccc(OC)c2c1[nH]c(=O)c1c3ncccc3cn21`, the growth is 39% in the assay on T-47D breast; 86.6% with BT-549 breast; 28.6% in the assay on MDA-MB-435 melanoma; 15.2% in the assay on SW-620 colon; 8.95% (active) in the assay on MCF7 breast; 21.7% in the assay with HCT-116 colon. Also, the growth with HCC-2998 colon is 36.1%; in the assay with KM12 colon it was 32.5%.
In the case of `CCN1CCN(c2cc(C)nc(NCc3cc(Nc4ccnc5cc(Cl)ccc45)ccc3F)n2)CC1`, the growth in the assay with T-47D breast was -17.7% (active); in the assay with BT-549 breast, 98.6%; with MDA-MB-435 melanoma, 50.7%; in the assay with SW-620 colon, 40.8%; in the assay on MCF7 breast, 6.99% (active); with HCT-116 colon, 11.8%. Besides, the growth was 28% with HCC-2998 colon and 82.7% with KM12 colon.
For `O=C(c1ccccc1)c1c(/C=C/c2ccc(Cl)cc2)nc2ccccc2c1/C=C/c1cccs1`, the growth is 94.6% with T-47D breast; 99.3% in the assay on BT-549 breast; 99.1% in the assay on MDA-MB-435 melanoma; 110% in the assay with SW-620 colon; 92.3% in the assay on MCF7 breast; 95.8% with HCT-116 colon. Moreover, the growth in the assay on HCC-2998 colon was 103%; in the assay with KM12 colon, 99.3%.
For the molecule `COc1ccc(-c2nc(SCCC(C)C)nc(N/N=C\c3ccccc3O)c2C#N)cc1`, the growth in the assay on T-47D breast is 83.9%; with BT-549 breast, 100%; in the assay with MDA-MB-435 melanoma it was 87.8%; in the assay with SW-620 colon, 72.1%; with MCF7 breast, 79%; in the assay with HCT-116 colon, 71%. For the same molecule, the figures for the growth in the assay on HCC-2998 colon and in the assay on KM12 colon were 104% and 91.4%, respectively.
As for `C=C1C(=O)O[C@H]2[C@H]1CC/C(COC(=O)C(=O)c1c[nH]c3ccccc13)=C\CC[C@@]1(C)O[C@@H]21`, the growth in the assay with T-47D breast is -56.8% (active); with BT-549 breast, -67.3% (active); with MDA-MB-435 melanoma, -59.4% (active); in the assay with SW-620 colon, -64.9% (active); in the assay on MCF7 breast, -16.9% (active); in the assay on HCT-116 colon, -88.6% (active). Besides, the values for the growth in the assay with HCC-2998 colon and in the assay on KM12 colon were -79.5% (active) and -56.5% (active), respectively.
